Measurements published in PubChem BioAssay AID1159580 (chemical genetic matrix, 2015).
Hit rate of the full screen: of about 5,500 compounds, about 2,000 (36%) were called active. Inconclusive results (about 18%) are left out. No stated cut-off is given here; in the data, active means normalized growth mostly below about 0.91 (no sharp cut-off); inconclusive means no clear call, values can overlap the other calls; inactive means mostly above about 0.92. This is one part of the list.

Experiment: chemical genetic growth profiling, strain panel (AID 1159580);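 further: tested at 20 µM; growth read once vehicle control cultures reached saturation at 30 °C; 1 = growth at the plate median or of vehicle wells; lower values mean less growth of the strain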
Settings: growth OD

Measured: normalized growth

O=C(CCCN1CC=C(n2c(=O)[nH]c3ccccc32)CC1)c1ccc(F)cc1
inactive: S. cerevisiae deletion strains, locus YJR075W, strain HOC1, active compounds read low 0.98 | S. cerevisiae deletion strains, locus YKL009W, strain mrt4, active compounds read low 0.939 | S. cerevisiae deletion strains, locus YKL068W, active compounds read low 0.989 | S. cerevisiae deletion strains, locus YKL085W, strain MDH1 (second series), active compounds read low 0.994 | S. cerevisiae deletion strains, locus YKL085W, strain MDH1, active compounds read low 0.994 | S. cerevisiae deletion strains, locus YKL160W, strain elf1, active compounds read low 0.977 | S. cerevisiae deletion strains, locus YKL190W, strain CNB1, active compounds read low 0.99 | S. cerevisiae deletion strains, locus YKR001C, strain vps1, active compounds read low 0.981 | S. cerevisiae deletion strains, locus YKR026C, strain gcn3, active compounds read low 0.948 | S. cerevisiae deletion strains, locus YKR091W, strain srl3, active compounds read low 0.967 | S. cerevisiae deletion strains, locus YLL001W, strain dnm1, active compounds read low 0.957 | S. cerevisiae deletion strains, locus YLL026W, active compounds read low 0.968 | S. cerevisiae deletion strains, locus YLL041C, strain sdh2, active compounds read low 0.988 | S. cerevisiae deletion strains, locus YLR027C, strain aat2, active compounds read low 0.979 | S. cerevisiae deletion strains, locus YLR039C, strain RIC1, active compounds read low 0.969 | S. cerevisiae deletion strains, locus YLR058C, strain SHM2, active compounds read low 0.967 | S. cerevisiae deletion strains, locus YLR102C, strain apc9, active compounds read low 0.989 | S. cerevisiae deletion strains, locus YLR113W, strain HOG1, active compounds read low 0.971 | S. cerevisiae deletion strains, locus YLR221C, strain rsa3, active compounds read low 0.976 | S. cerevisiae deletion strains, locus YLR258W, strain gsy2, active compounds read low 0.987 | S. cerevisiae deletion strains, locus YLR262C, strain YPT6 (second series), active compounds read low 0.954 | S. cerevisiae deletion strains, locus YLR262C, strain YPT6, active compounds read low 0.942 | S. cerevisiae deletion strains, locus YLR268W, strain sec22, active compounds read low 1.05 | S. cerevisiae deletion strains, locus YLR320W, strain mms22, active compounds read low 0.986 | S. cerevisiae deletion strains, locus YLR330W, strain CHS5, active compounds read low 0.986 | S. cerevisiae deletion strains, locus YLR342W, strain FKS1 (second series), active compounds read low 0.944 | S. cerevisiae deletion strains, locus YLR342W, strain FKS1, active compounds read low 0.974 | S. cerevisiae deletion strains, locus YLR357W, strain rsc2, active compounds read low 0.951 | S. cerevisiae deletion strains, locus YLR370C, strain arc18, active compounds read low 0.972 | S. cerevisiae deletion strains, locus YLR371W, strain rom2, active compounds read low 0.949 | S. cerevisiae deletion strains, locus YLR384C, strain iki3, active compounds read low 0.961 | S. cerevisiae deletion strains, locus YLR418C, strain cdc73, active compounds read low 0.968 | S. cerevisiae deletion strains, locus YML016C, strain PPZ1, active compounds read low 0.987 | S. cerevisiae deletion strains, locus YML032C, strain rad52, active compounds read low 0.993 | S. cerevisiae deletion strains, locus YML120C, strain ndi1, active compounds read low 1 | S. cerevisiae deletion strains, locus YML124C, strain tub3, active compounds read low 0.975 | S. cerevisiae deletion strains, locus YMR058W, strain fet3, active compounds read low 0.99 | S. cerevisiae deletion strains, locus YMR078C, strain ctf18, active compounds read low 0.979 | S. cerevisiae deletion strains, locus YMR125W, strain sto1, active compounds read low 0.944 | S. cerevisiae deletion strains, locus YMR129W, active compounds read low 0.987 | S. cerevisiae deletion strains, locus YMR205C, strain PFK2, active compounds read low 0.951 | S. cerevisiae deletion strains, locus YMR223W, strain ubp8, active compounds read low 0.955 | S. cerevisiae deletion strains, locus YMR231W, strain pep5, active compounds read low 0.979 | S. cerevisiae deletion strains, locus YMR263W, strain SAP30, active compounds read low 0.987 | S. cerevisiae deletion strains, locus YMR307W, strain GAS1, active compounds read low 0.974 | S. cerevisiae deletion strains, locus YNL067W, strain RPL9B, active compounds read low 0.999 | S. cerevisiae deletion strains, locus YNL071W, strain lat1, active compounds read low 0.982 | S. cerevisiae deletion strains, locus YNL128W, strain TEP1, active compounds read low 0.98 | S. cerevisiae deletion strains, locus YNL153C, strain GIM3, active compounds read low 0.985 | S. cerevisiae deletion strains, locus YNL183C, strain NPR1, active compounds read low 0.925 | S. cerevisiae deletion strains, locus YNL209W, strain ssb2, active compounds read low 0.975 | S. cerevisiae deletion strains, locus YNL233W, strain BNI4, active compounds read low 0.992 | S. cerevisiae deletion strains, locus YNL248C, strain rpa49, active compounds read low 0.981 | S. cerevisiae deletion strains, locus YNL250W, strain rad50, active compounds read low 0.971 | S. cerevisiae deletion strains, locus YNL271C, strain bni1, active compounds read low 0.995 | S. cerevisiae deletion strains, locus YNL298W, strain CLA4, active compounds read low 0.982 | S. cerevisiae deletion strains, locus YNL307C, strain MCK1, active compounds read low 0.968 | S. cerevisiae deletion strains, locus YNL322C, strain KRE1 (second series), active compounds read low 0.984 | S. cerevisiae deletion strains, locus YNL322C, strain KRE1, active compounds read low 0.987 | S. cerevisiae deletion strains, locus YNR049C, strain mso1, active compounds read low 0.972 | S. cerevisiae deletion strains, locus YNR052C, strain pop2, active compounds read low 0.992 | S. cerevisiae deletion strains, locus YOL006C, strain TOP1, active compounds read low 0.996 | S. cerevisiae deletion strains, locus YOL012C, strain htz1 0.899 | S. cerevisiae deletion strains, locus YOL147C, strain pex11, active compounds read low 0.991 | S. cerevisiae deletion strains, locus YOR001W, strain rrp6, active compounds read low 0.955 | S. cerevisiae deletion strains, locus YOR061W, strain CKA2, active compounds read low 0.97 | S. cerevisiae deletion strains, locus YOR070C, strain gyp1, active compounds read low 0.99 | S. cerevisiae deletion strains, locus YOR080W, strain dia2, active compounds read low 0.963 | S. cerevisiae deletion strains, locus YOR083W, strain WHI5, active compounds read low 0.978 | S. cerevisiae deletion strains, locus YOR106W, strain vam3, active compounds read low 0.933 | S. cerevisiae deletion strains, locus YOR136W, strain idh2, active compounds read low 0.983 | S. cerevisiae deletion strains, locus YOR144C, strain elg1, active compounds read low 0.988 | S. cerevisiae deletion strains, locus YOR184W, strain ser1, active compounds read low 0.967 | S. cerevisiae deletion strains, locus YOR231W, strain MKK1, active compounds read low 0.992 | S. cerevisiae deletion strains, locus YOR265W, strain rbl2, active compounds read low 0.981 | S. cerevisiae deletion strains, locus YOR270C, strain vph1, active compounds read low 0.956 | S. cerevisiae deletion strains, locus YOR290C, strain snf2, active compounds read low 0.98 | S. cerevisiae deletion strains, locus YOR316C, strain cot1, active compounds read low 0.98 | S. cerevisiae deletion strains, locus YPL051W, strain arl3, active compounds read low 0.98 | S. cerevisiae deletion strains, locus YPL055C, strain LGE1, active compounds read low 0.955 | S. cerevisiae deletion strains, locus YPL078C, strain atp4, active compounds read low 0.949 | S. cerevisiae deletion strains, locus YPL106C, strain sse1, active compounds read low 0.967 | S. cerevisiae deletion strains, locus YPL240C, strain hsp82, active compounds read low 0.979 | S. cerevisiae deletion strains, locus YPL241C, strain CIN2, active compounds read low 0.992 | S. cerevisiae deletion strains, locus YPL256C, strain CLN2, active compounds read low 0.991 | S. cerevisiae deletion strains, locus YPR119W, strain clb2, active compounds read low 0.989 | S. cerevisiae deletion strains, locus YPR141C, strain kar3, active compounds read low 0.973 | S. cerevisiae deletion strains, locus YPR163C, strain tif3, active compounds read low 0.989 | S. cerevisiae deletion strains, locus YPR167C, strain met16, active compounds read low 0.991 | S. cerevisiae deletion strains, strain wtn01, active compounds read low 0.991 | S. cerevisiae strains, strain wild type, active compounds read low 0.979
